USP28 inh = human USP28 deubiquitinase inhibition; Q96RU2; purified USP28, Ub-rhodamine cleavage fluorescence, 30 min; inhibition, % at 25 µM; actives 3% (n = 47,000); AID 1645857
USP17 block = human USP17-like deubiquitinase inhibition; A8MUK1; purified USP17, Ub-rhodamine cleavage fluorescence, 3 h; inhibition, % at 50 µM; actives 6.5% (n = 47,000); AID 1645855
OTUD3 block = human OTUD3 deubiquitinase inhibition. inhibition, % at 25 µM. actives 0.7% (n = 47,000). purified OTUD3, Ub-rhodamine fluorescence, 2 h. Q5T2D3
USP30 inh = blocks human USP30 ubiquitin-rhodamine cleavage; actives 5.3% (n = 47,000); purified USP30, Ub-rhodamine cleavage fluorescence; Q70CQ3; inhibition, % at 25 µM
Target sequence (Q70CQ3 whole entry, looked up): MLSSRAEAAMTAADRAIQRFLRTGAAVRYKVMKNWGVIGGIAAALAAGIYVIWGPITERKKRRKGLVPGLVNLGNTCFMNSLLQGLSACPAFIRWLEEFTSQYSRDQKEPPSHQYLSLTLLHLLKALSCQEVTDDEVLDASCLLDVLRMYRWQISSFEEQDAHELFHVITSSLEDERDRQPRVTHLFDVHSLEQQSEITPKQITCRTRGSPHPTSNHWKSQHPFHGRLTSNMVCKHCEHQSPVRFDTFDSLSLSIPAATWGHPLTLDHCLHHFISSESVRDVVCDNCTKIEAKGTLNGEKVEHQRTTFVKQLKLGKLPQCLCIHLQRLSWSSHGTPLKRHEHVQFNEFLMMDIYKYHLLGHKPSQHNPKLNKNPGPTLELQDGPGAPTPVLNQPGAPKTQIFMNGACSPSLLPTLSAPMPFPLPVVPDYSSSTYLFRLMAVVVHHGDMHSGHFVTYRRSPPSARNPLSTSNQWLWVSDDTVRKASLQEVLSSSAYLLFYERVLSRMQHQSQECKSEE
Large screens that a line does not name were inactive. In the library only some 11% were active in any assay of this set; here they are far more common. Cut-off read from the data, not from the text of the source: active = inhibition above about 30%; inactive = the rest.

Nc1ccc(F)c(NS(=O)(=O)c2ccccc2)c1	USP28 inh 41, USP17 block 58, OTUD3 block 55
CN(C)C1(CNC(=O)Cc2ccc(Cl)cc2)CCCCC1	none
Cc1ccc(S(=O)(=O)N2CCCN(C(=O)c3oc4ccccc4c3C)CC2)cc1	USP30 inh 33
N#Cc1cccc(NC(=O)N2CCc3nc4ccccc4n3CC2)c1	USP30 inh 33
Cc1cc(C(=O)N2CC(C(=O)Nc3cc(C(F)(F)F)ccc3Cl)C2)no1	USP17 block 41, USP30 inh 70
O=C1CC[C@]2(CCCN(C(=O)Cc3ccc4c(c3)OCO4)[C@@H]2c2ccc(F)cc2)N1	none
C=C(C)[C@@H]1CC[C@]2(C)[C@H](CC[C@@H]3[C@@H](C(C)(O)CCC=C(C)C)CC[C@]32C)[C@@]1(C)CCC(=O)O (stereo partly drawn)	USP28 inh 69.4, USP17 block 98.9, OTUD3 block 87.5, USP30 inh 93.4
COc1cccc(CNC(=O)c2ccc(CSc3nc4ccncc4n3Cc3ccccc3F)cc2)c1	USP28 inh 34.2, USP17 block 35.8, USP30 inh 53.7
Cn1ncc2c1ncn1nc(-c3ccccc3F)nc21	none
COc1ccc2c(=O)c3c(=O)n(-c4ccccc4)c(-c4cccs4)nc3oc2c1	none
Cc1cc(-c2nccn2C)nc(CC2CCN(C(=O)c3cccnc3)CC2)n1	none
O=C(C1CCCC1)N1CCC(c2nc3c(nnn3Cc3c(F)cccc3Cl)c(=O)[nH]2)CC1	none
O=C1COc2ccc(NC(=O)c3cnn(Cc4ccccc4)c3)cc2N1	USP17 block 63
Cc1ccc(-c2nc(SCC(=O)N3CCCC3)c3c(=O)n(C)c(=O)n(C)c3n2)cc1	USP30 inh 39.4
COc1ccc(NC(=O)c2ccc(S(C)(=O)=O)cc2Cl)cc1	USP28 inh 46
CNc1nc2c(c(=O)n1Cc1ccccc1)CN(C(=O)c1ccc(CN)cc1)CC2	USP17 block 59.1
NC(=O)c1cc(C(=O)Cc2ccc(Cl)cc2)c[nH]1	none
Cc1ccc(-c2nc(NC(=O)c3c(F)cccc3F)sc2C)cc1Cl	USP17 block 36.5
CC(C)CN1C[C@H]2N(c3ncccn3)CCC[C@@]2(C(=O)NCC2CC2)C1	none
Cc1ccc(-c2nnc(NC(=O)c3c(F)cccc3F)s2)cc1	none
Cc1nc2c3ccccc3nc(NCc3ccc4c(c3)OCO4)n2n1	USP17 block 53.7
Cc1ccc(F)cc1S(=O)(=O)NCc1ccc(N2CCN(C)CC2)cc1	USP30 inh 36
COc1ccccc1NC(=O)c1cc(S(=O)(=O)NC2CCCC(C)C2C)ccc1F (stereo not drawn)	none
COCCN(C)C(=O)c1ccnn1-c1ccc2ccc(-c3cccnc3)cn12	none
CN(C(=O)CSc1nnc(-c2cc3ccccc3n2C)o1)c1ccccc1	USP30 inh 52.1
Cc1ccc(C2CC(c3ccccc3)N(C(=O)C(C)C)c3ncnn32)cc1 (stereo not drawn)	USP30 inh 40
O=C(Nc1nc2c(s1)CCCC2C(=O)NCc1ccncc1)c1ccc2c(c1)OCO2 (stereo not drawn)	USP28 inh 38
Cc1cc(C2CC(=O)Nc3c2c(C)nn3-c2nc3ccccc3[nH]2)c(C)s1 (stereo not drawn)	USP17 block 50.6
Cc1ccc(CNC(=O)CN2C(=O)C3CCCN3C(=O)c3cccc(C)c32)cc1 (stereo not drawn)	none
Cc1cc(=O)oc2cc(OC(C)C(=O)NCc3ccncc3)ccc12 (stereo not drawn)	none
Cc1cccc(N2CCN(C(=O)CCc3nnc(C(=O)Nc4ccccc4)s3)CC2C)c1 (stereo not drawn)	none
Cc1ccc(-c2nnn(CC(=O)N(c3ccccc3C)C(C(=O)NC3CCCC3)c3ccncc3)n2)o1 (stereo not drawn)	USP17 block 41
CCc1noc(-c2ccc(OCC(=O)Nc3ccccc3C(C)C)cc2)n1	USP17 block 41
COc1ccc(C(=O)O)cc1S(=O)(=O)N1CCCc2ccccc21	USP17 block 42
Fc1cnc(N2CCCC3(CCN(c4ncccn4)C3)C2)nc1 (stereo not drawn)	none
COc1ccc(-c2ccc(CCC(=O)Nc3cccc4ccccc34)o2)cc1	none (no result: USP17 block)
CCc1ccc(N2CC(c3noc(-c4ccccn4)n3)CC2=O)cc1 (stereo not drawn)	none (no result: USP17 block)
COc1ccc(CCNC(=O)c2cnn(-c3ccc([N+](=O)[O-])cc3)c2C2CCNCC2)c(OC)c1	USP30 inh 34
CC(C)Cn1c(C2CCCCC2)nc2c(c(=O)c3ccccc3n2C)c1=O	none
COc1ccccc1CNC(=O)c1ccc(CSc2nc3ccncc3n2Cc2ccccc2)cc1	USP28 inh 30.6, USP17 block 40.4, USP30 inh 55.7
O=C(c1ccccc1)c1ccc(OCC(=O)N2CCSc3ccccc32)cc1	none
Cn1nnc2cc(C(=O)NCc3ccc(F)cc3)ccc21	none
